High-throughput results (PubChem BioAssay)
ELG1 repair inh: inhibitors of ELG1-dependent DNA repair in HEK293T cells; actives 2.3% (n = 330,000); AID 504467; HEK293T ELG1-luciferase reporter, luminescence, 16 h; DNA damage induced by 5-fluorouridine; Potency, µM (series often up to 46.1 µM), without a hit: at the highest dose activity change, negative = inhibition, most hits filed as inhibitors; also: % is scaled to controls: 0 for no effect and ±100 for the full control effect; nearly all actives have a fitted effect of over 55% in size
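Quantitative HTS, concentration-response format. 2,000 cells/well co-treated with 5-fluorouridine and compound, 16 hr in 5% CO2 at 37 °C; ONE-Glo luminescence read after 30 min.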
ELG1 genotox: inducers of genotoxicity in HEK293T ELG1-luciferase cells | HEK293T ELG1-luciferase reporter, luminescence, 16 h | Potency, µM (titrated, usually from 46 µM), without a hit: top-dose activity change, positive = activation, most hits filed as activators | actives 1.3% (n = 330,000); also: % of control where 0% means no effect; nearly all actives have a fitted effect of over 60% in size
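16 hr compound incubation (37 °C, 5% CO2) of HEK293T cells carrying luciferase-tagged ELG1; luciferase then measured by ONE-Glo luminescence after 30 min at RT.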
SMN2 splice enh: increases expression of the SMN2 splice variant; HEK293 SMN2-luciferase splicing reporter, luminescence, 30-36 h; Potency, µM (doses to about 46.1 µM), without a hit: top-dose activity change, positive = activation, actives largely listed as activators; AID 1458; actives 2.8% (n = 210,000); also: % of control where 0% means no effect; nearly all actives have a fitted effect of over 55% in size
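qHTS luciferase splicing reporter: luminescence rises when SMN2 exon 7 is included in transfected HEK293 cells. Compound exposure lasted 30-36 h at 37C, with 4.5 mM final sodium butyrate as control, followed by a ONE-Glo read.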
FLuc counter: inhibits or activates purified firefly luciferase, miR-21 counter-screen. actives 6.9% (n = 360,000). AID 588342. purified FLuc, Km substrates, luminescence inhibition. P08659. Potency, µM (highest dose often 57.5 µM), for the others: top-dose activity change, negative = inhibition, hits mostly inhibitors;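 also: plate controls were vehicle for no effect and reference inhibitor for full effect; nearly all actives have a fitted effect of over 55% in size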
Target sequence (P08659 whole entry, looked up): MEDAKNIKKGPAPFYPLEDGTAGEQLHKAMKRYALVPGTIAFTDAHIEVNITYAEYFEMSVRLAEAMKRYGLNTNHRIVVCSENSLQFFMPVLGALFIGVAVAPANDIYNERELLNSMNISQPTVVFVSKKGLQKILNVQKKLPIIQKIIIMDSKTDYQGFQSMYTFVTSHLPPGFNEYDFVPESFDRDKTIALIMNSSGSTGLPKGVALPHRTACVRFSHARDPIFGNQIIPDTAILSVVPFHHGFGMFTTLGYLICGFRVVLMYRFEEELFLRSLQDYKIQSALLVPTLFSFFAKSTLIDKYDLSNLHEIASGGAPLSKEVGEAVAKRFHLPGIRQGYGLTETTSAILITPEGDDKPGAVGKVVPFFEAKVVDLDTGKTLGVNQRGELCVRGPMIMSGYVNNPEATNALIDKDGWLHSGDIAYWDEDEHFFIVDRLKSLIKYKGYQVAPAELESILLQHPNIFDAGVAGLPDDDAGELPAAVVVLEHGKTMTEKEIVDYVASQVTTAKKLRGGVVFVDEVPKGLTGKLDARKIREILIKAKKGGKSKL
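Biochemical qHTS of compounds, final roughly 60 µM downward over six points, against 10 nM purified firefly luciferase using Km concentrations of substrates (10 uM D-luciferin, 10 uM ATP) in Tris acetate pH 7.5 buffer; luminescence output.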
NPC1 prom act: activates the NPC1 promoter; AID 485313; actives 2.4% (n = 320,000); Potency, µM (doses to about 9.22 µM), inactives show at the top dose activation, most hits filed as activators; Huh7 NPC1 promoter luciferase reporter, 24 h; also: % of control where 0% means no effect; nearly all actives have a fitted effect of over 60% in size
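Stably transfected Huh7 (NPC1 promoter→luciferase), 1500 cells/well in Opti-MEM + 10% FBS, 2 h settle, then compound 24 h at 37 °C. Luminescence after 10 min with Amplite reagent.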
Rab9 promoter act: activates the Rab9 promoter. Huh7 Rab9 promoter-luciferase reporter, luminescence, 24 h. Potency, µM (series often up to 9.22 µM), for the others: top-dose activation, negative = inhibition, actives largely listed as activators. actives 2.8% (n = 320,000); also: % of control where 0% means no effect; nearly all actives have a fitted effect of over 60% in size
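Cell-based reporter: Huh7 stable for Rab9 promoter-driven luciferase, plated in reduced-serum medium with 10% FBS at 1500 cells/well, compound-treated 24 h at 37 °C, luminescence read after 10 min reagent.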
An asterisk follows results filed as active; ? = inconclusive; nt = no result shown; [ ] = remark or other dose. Only some compounds are listed: those with a hit (about 9.4% of all), similar ones and a draw of the others. Calls follow the shape of the dose curve; as a rule, active = well fitted curve in the direction sought with a large enough effect; inconclusive = small, poorly fitted or top-dose-only effect, or another doubt; inactive = no such curve, though single readings can be large; an effect the other way counts as inactive or inconclusive. Potency is read from the fitted curve at half-maximal effect.

SMILES	ELG1 repair inh	ELG1 genotox	SMN2 splice enh	FLuc counter	NPC1 prom act	Rab9 promoter act
CCOC(=O)c1sc(NC(=S)NC(=O)c2ccccc2)c(C(=O)OCC)c1C	-9%	14%	13%	3%	-1%	0%
CC1=C(C(=O)OC(C)C)C(c2ccc(C)o2)C(C(=O)OC(C)C)=C(C)N1	18µM*	-6%	nt	1%	-2%	-4%
Cc1occc1-c1nnc(SCC(=O)Nc2ccccn2)o1	?	?	10µM*	-3%	?	?
COc1ccc(-c2nc3c(s2)CN(S(C)(=O)=O)CC3)cc1OC	?	10%	nt	?	19%	2%
O=C(N/N=C/c1ccc(OC(F)F)cc1)C1=COCCO1	?	?	11µM*	8.5µM*	3.2µM*	2µM*
CCOC(=O)c1ccc(NC(=S)N(CCN(C)C)Cc2cccs2)cc1	?	-11%	3.5µM*	-1%	-8%	-1%
CC(C)(C)c1ccc(C(=O)NC(Cc2c[nH]c3ccccc23)C(=O)OCC(=O)c2ccc(Cl)cc2)cc1 (centres undefined)	nt	nt	nt	-4%	nt	nt
COc1ccc(Br)cc1/C=C/C(=O)c1ccc(NC(C)=O)cc1	15µM*	-15%	-105%	3%	-2%	-6%
CCOc1ccc(NC(=O)CSc2nccn2C2CCCC2)cc1	nt	nt	nt	-11%	nt	nt
Cc1cc(/C=N/NC(=O)c2ccncc2)c(C)n1-c1ccccc1	?	?	?	1.9µM*	23%	?
CCC(=O)c1ccc2c(c1)OCCO2	26%	6%	nt	-18%	-2%	-2%
Cc1c(C(=O)N(Cc2ccco2)Cc2ccccc2Cl)oc2ccc(F)cc12	nt	nt	-8%	-12%	nt	nt
Fc1ccc(-c2cn3cc(Cc4ccccc4Cl)sc3n2)cc1	nt	nt	2.2µM*	0.48µM*	nt	nt
Cc1occc1C(=O)Nc1ccc2c(c1)OCCO2	?	?	?	8.5µM*	3.2µM*	1.3µM*
COc1ccc(N(Cc2cccs2)C(=O)COc2cc(C)c(Cl)c(C)c2)cc1	nt	nt	nt	-19%	nt	nt
Nc1ccc2oc(-c3ccccn3)nc2c1	?	?	2.8µM*	19µM*	?	?
COCCCNC1=C(Cl)C(=O)c2ccccc2C1=O	?	-5%	nt	?	-1%	-3%
O=C(NCc1ccco1)c1ccccc1-c1ccccc1	4%	-3%	-12%	0%	-2%	1%
O=C(COC(=O)c1ccccc1NCCO)NCC1CCCCC1	?	13%	nt	-3%	22%	13%
COc1ccc(-n2cnc3cc(NCc4cccs4)ccc32)cc1	?	8%	1%	15µM*	?	29%
Cc1cc(CN(C)C(=O)c2ccc3nc(Cc4ccccc4F)oc3c2)n[nH]1	8%	3%	nt	1%	18%	5%
O=C1CC[C@H](NC(=O)c2ccccc2)C(=O)N1	nt	nt	-24%[9.22 µM]	nt	nt	nt
CCc1ccc(NC(=O)Cn2c(-c3cncs3)nc3ccccc32)cc1	nt	nt	-9%	-7%	nt	nt
Brc1cccc(-c2nnn3c2nc(NCc2ccc4c(c2)OCO4)c2ccccc23)c1	nt	nt	14µM*	-8%	nt	nt
COc1cc(C=C2C(=O)OC(C)(C)OC2=O)ccc1OCC(=O)Nc1ccccc1	?	?	14%	11µM*	-3%	-8%
SMILES	ELG1 repair inh	ELG1 genotox	SMN2 splice enh	FLuc counter	NPC1 prom act	Rab9 promoter act
COc1ccc(OC)c(NC(=O)Nc2cc(NC(=O)Nc3cc(OC)ccc3OC)c(C)nc2C)c1	?	?	14µM*	6%	-5%	-3%
COc1ccc(N=C(C)C2=C(O)c3ccccc3C2=O)cc1	?	2.6µM*	5µM*	0.95µM*	0.71µM*	0.45µM*
COc1cc(OC)cc(C(=O)Nc2ccc(N3CCN(C(=O)c4cccs4)CC3)cc2)c1	15µM*	-14%	nt	3%	-29%	-4%
CCCCCn1c(CCCNC(=O)c2ccccc2)nc2ccccc21	nt	nt	-25%	-11%	nt	nt
Cc1cccc(C)c1NC(=O)CSc1nccn1C	nt	nt	-2%	-3%	nt	nt
COc1ccc(C(=O)Nc2ccc(-c3nc4ncccc4o3)cc2C)cc1Br	nt	nt	?	0%	nt	nt
COC(=O)[C@@]1(Cc2ccccc2)[C@H]2c3cc(C(=O)N(C)C)n(Cc4ccccc4)c3C[C@H]2CN1C(=O)c1ccccc1	nt	nt	-80%	nt	nt	nt
Clc1ccc(/C=C\c2nc(Cl)c(-c3ccc(Cl)cc3)c(Cl)n2)cc1	nt	nt	-4%[9.22 µM]	nt	nt	nt
CCOc1ccc(N=C(C)C2=C(O)c3ccccc3C2=O)cc1	?	?	nt	1.3µM*	0.79µM*	1.3µM*
CN(c1cccc(NC(=O)c2ccc(C(C)(C)C)cc2)c1)S(C)(=O)=O	?	-16%	nt	0.48µM*	11%	?
COc1ccc(/C=N/Nc2cc(C)nc(N3CCOCC3)n2)cc1	?	3%	nt	2.4µM*	12%	19%
CCc1ccccc1NC(=O)c1nn(-c2ccc(C)cc2)c(=O)c2c1c1ccccc1n2C	nt	nt	3%	1%	nt	nt
Fc1ccc(-c2csc(N3CCOCC3)n2)cc1	?	13%	nt	21µM*	4µM*	2.5µM*
CCOC(=O)c1sc2ccccc2c1S(=O)(=O)Nc1c(C)cccc1C	nt	nt	nt	-3%	nt	nt
CCn1c(-c2ccc3ncccc3c2)n[nH]c1=S	3%	0%	-14%	3%	-4%	2%
Cc1ccc(-c2noc(CCC(=O)Nc3ccc(F)cc3Cl)n2)cc1	nt	nt	16%	2%	nt	nt
Nc1ccc2oc(Cc3ccc(Cl)cc3)nc2c1	nt	nt	-1%	?	nt	nt
COc1ccc(Cc2nnc(N/N=C/c3ccc(Br)cc3)[nH]c2=O)cc1OC	-12%	7%	nt	1%	0%	-6%
CCn1c(=O)c2c(nc3n2CCN3c2ccc(OC)cc2)n(C)c1=O	nt	nt	nt	3%	nt	nt
O=c1[nH]c(SCc2c(Cl)c(Cl)c(Cl)c(Cl)c2Cl)nc(=S)[nH]1	nt	nt	15%[9.22 µM]	nt	nt	nt
CCN(CC)S(=O)(=O)c1ccc(C)c(C(=O)Oc2cccc(-c3cnc4ccccc4n3)c2)c1	?	15%	18µM*	0%	?	?
CC(C)(CO)NC(=O)c1ccc2c(c1)C(=O)c1ccccc1-2	?	23µM*	nt	19µM*	2.5µM*	?
O=C(c1cc2ccccc2oc1=O)N(Cc1cccs1)C1CCS(=O)(=O)C1 (centres undefined)	?	18µM*	17%	19µM*	30%	?
COC(=O)c1ccccc1OCC(=O)NC1CCCCC1	14%	21µM*	5%	?	16%	23%
